The full data set covers some 7,900 targets. This sample favours those with a hit. About 0.6% of all pairs of compound and target were hits. A number with no mark means an inactive call.
Columns and labels:
Experiment in all cases: log2 fold change, soluble protein after heating vs DMSO (PISA); higher = thermal stabilisation; K562 cells, 10 uM, 30 min; active = over 0.2 and 3.5 SD of the protein, either way, in both replicates (recomputed)
erlotinib = compound: C#Cc1cccc(Nc2ncnc3cc(OCCOC)c(OCCOC)cc23)c1 [erlotinib]
Procedure, shortened: (§1)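 K562 cells at 2×10^6 cells/mL were given 10 μM compound for 30 min. Aliquots then went through 3 min of heating across 48°C-58°C, were pooled, and were extracted in PBS with 0.5% NP-40 at 4°C, and the supernatant after 21,000xg for 90 min was quantified by TMTpro 16plex LC-MS/MS with channel sums equalised. Thermal stability relative to control samples, from duplicates, is given as log2 fold change.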

[1] = compound: C/C(=N\NC(=O)C1=CC(=CC=C1)S(=O)(=O)N2CCOCC2)/C3=C(C=CC(=C3)Cl)O
Procedure, shortened: as §1

[2] = compound: C1=CC(=C(C=C1Cl)C2=NC3=NC=CN=C3C(=N2)NC4=CC=NC=C4)F
Procedure, shortened: as §1

[3] = compound: C1=CC(=CC=C1C2=NC3=C(N2)C=C(C=C3)C(=O)N)OC4=CC=C(C=C4)Cl
Procedure, shortened: as §1

[4] = compound: C1=CC2=C(C=CC(=C2)/C=C\3/C(=O)NC(=NCC4=CC=CS4)S3)N=C1
Procedure, shortened: as §1

[5] = compound: C1=CC2=NC=CN=C2C=C1/C=C/3\C(=O)NC(=O)S3
Procedure, shortened: as §1

[6] = compound: C1=CC=C(C=C1)C2=NC(=C(N2)C3=CC=NC=C3)C4=CC(=C(C=C4)Cl)O
Procedure, shortened: as §1

[7] = compound: C1=CC=C2C(=C1)C3=NNC4=CC=CC(=C43)C2=O
Procedure, shortened: as §1

[8] = compound: C1CCN(C1)C(=O)NC2=CC=CC(=C2)NC3=NC=C(C(=N3)NCCC4=CN=CN4)Br
Procedure, shortened: as §1

[9] = compound: C1CN(CCC1(CC2=CC=C(C=C2)Cl)N)C3=NC=NC4=C3C=CN4
Procedure, shortened: as §1

IRAK-1-4 Inhibitor I = compound: C1COCCN1CCN2C3=CC=CC=C3N=C2NC(=O)C4=CC(=CC=C4)[N+](=O)[O-] [IRAK-1-4 Inhibitor I]
Procedure, shortened: as §1

ibrutinib = compound: C=CC(=O)N1CCC[C@@H](n2nc(-c3ccc(Oc4ccccc4)cc3)c3c(N)ncnc32)C1 [ibrutinib]
Procedure, shortened: as §1

[10] = compound: CC(=O)c1cnc2ccc(-c3cc(Cl)c(O)c(Cl)c3)nc2c1N[C@H]1CC[C@H](CN(C)C)CC1
Procedure, shortened: as §1

ralimetinib = compound: CC(C)(C)Cn1c(N)nc2ccc(-c3[nH]c(C(C)(C)C)nc3-c3ccc(F)cc3)nc21 [ralimetinib]
Procedure, shortened: as §1

[11] = compound: CC(C)(O)CC(=O)NCCn1ccc2ncnc(Nc3ccc(Oc4cccc(C(F)(F)F)c4)c(Cl)c3)c21
Procedure, shortened: as §1

[12] = compound: CC(C)C1=C2N=C(C=C(N2N=C1)NCC3=CC=CC=C3)NCCCCCCN
Procedure, shortened: as §1

[13] = compound: CC(C)C[C@@H](C=O)NC(=O)[C@H](CC(C)C)NC(=O)[C@H](CC(C)C)NC(=O)OCc1ccccc1
Procedure, shortened: as §1

pinometostat = compound: CC(C)N(C[C@H]1O[C@@H](n2cnc3c(N)ncnc32)[C@H](O)[C@@H]1O)[C@H]1C[C@@H](CCc2nc3cc(C(C)(C)C)ccc3[nH]2)C1 [pinometostat]
Procedure, shortened: as §1

[14] = compound: CC1=C(C(CC(=O)N1)C2=CC=C(C=C2)C(F)(F)F)C(=O)NC3=C(C=C4C(=C3)C=NN4)F
Procedure, shortened: as §1

[15] = compound: CC1=C(C2=C(C=C1)C(=O)C3=CC=CC=C3N2CCCN)C
Procedure, shortened: as §1

Sequence of UniProt P27815 (P27815 whole entry, looked up): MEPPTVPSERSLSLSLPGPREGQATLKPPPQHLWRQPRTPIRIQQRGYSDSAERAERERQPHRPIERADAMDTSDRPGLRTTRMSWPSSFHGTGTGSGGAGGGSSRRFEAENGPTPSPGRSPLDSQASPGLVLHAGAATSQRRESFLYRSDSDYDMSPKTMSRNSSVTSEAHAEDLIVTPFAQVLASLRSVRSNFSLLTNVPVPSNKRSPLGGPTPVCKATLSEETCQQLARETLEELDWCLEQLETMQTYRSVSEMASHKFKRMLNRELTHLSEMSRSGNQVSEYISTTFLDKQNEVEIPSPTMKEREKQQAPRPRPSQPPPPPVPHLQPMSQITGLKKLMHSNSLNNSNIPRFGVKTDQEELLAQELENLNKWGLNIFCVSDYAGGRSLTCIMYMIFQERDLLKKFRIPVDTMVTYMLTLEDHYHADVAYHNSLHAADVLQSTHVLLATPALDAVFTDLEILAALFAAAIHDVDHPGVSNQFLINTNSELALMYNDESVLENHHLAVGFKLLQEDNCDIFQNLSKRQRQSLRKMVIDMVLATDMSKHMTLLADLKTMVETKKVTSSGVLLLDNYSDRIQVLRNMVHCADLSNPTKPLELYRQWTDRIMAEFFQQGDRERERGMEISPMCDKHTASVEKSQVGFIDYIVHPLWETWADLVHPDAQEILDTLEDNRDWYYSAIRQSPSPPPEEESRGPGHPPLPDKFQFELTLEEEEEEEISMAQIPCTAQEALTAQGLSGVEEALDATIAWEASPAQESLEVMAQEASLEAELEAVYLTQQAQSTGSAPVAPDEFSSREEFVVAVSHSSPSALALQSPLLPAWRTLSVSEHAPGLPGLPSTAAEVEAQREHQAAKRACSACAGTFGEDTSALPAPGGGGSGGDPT
Sequence of UniProt O94806 (O94806 whole entry, looked up): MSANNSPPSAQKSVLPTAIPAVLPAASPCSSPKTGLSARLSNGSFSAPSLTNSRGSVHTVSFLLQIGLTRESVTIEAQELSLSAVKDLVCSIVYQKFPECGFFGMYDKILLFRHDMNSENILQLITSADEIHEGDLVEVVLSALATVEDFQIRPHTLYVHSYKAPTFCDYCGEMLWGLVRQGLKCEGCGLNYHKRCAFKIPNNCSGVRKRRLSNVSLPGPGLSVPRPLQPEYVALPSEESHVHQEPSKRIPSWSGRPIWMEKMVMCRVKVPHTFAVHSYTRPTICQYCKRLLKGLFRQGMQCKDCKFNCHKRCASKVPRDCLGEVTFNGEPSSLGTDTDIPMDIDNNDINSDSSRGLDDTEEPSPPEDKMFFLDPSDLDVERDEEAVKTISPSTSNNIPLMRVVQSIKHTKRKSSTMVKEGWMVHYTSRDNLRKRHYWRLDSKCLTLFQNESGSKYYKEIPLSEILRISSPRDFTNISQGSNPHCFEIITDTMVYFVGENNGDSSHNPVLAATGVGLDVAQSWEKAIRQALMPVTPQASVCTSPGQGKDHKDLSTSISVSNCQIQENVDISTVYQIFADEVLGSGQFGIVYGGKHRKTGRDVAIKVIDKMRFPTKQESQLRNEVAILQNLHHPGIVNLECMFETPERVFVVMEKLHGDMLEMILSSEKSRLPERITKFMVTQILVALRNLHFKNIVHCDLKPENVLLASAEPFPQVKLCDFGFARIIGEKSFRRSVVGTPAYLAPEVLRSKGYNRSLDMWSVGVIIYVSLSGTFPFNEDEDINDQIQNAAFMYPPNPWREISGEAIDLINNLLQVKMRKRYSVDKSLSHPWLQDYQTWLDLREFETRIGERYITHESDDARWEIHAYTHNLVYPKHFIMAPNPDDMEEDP
Sequence of UniProt Q96RV3 (Q96RV3 whole entry, looked up): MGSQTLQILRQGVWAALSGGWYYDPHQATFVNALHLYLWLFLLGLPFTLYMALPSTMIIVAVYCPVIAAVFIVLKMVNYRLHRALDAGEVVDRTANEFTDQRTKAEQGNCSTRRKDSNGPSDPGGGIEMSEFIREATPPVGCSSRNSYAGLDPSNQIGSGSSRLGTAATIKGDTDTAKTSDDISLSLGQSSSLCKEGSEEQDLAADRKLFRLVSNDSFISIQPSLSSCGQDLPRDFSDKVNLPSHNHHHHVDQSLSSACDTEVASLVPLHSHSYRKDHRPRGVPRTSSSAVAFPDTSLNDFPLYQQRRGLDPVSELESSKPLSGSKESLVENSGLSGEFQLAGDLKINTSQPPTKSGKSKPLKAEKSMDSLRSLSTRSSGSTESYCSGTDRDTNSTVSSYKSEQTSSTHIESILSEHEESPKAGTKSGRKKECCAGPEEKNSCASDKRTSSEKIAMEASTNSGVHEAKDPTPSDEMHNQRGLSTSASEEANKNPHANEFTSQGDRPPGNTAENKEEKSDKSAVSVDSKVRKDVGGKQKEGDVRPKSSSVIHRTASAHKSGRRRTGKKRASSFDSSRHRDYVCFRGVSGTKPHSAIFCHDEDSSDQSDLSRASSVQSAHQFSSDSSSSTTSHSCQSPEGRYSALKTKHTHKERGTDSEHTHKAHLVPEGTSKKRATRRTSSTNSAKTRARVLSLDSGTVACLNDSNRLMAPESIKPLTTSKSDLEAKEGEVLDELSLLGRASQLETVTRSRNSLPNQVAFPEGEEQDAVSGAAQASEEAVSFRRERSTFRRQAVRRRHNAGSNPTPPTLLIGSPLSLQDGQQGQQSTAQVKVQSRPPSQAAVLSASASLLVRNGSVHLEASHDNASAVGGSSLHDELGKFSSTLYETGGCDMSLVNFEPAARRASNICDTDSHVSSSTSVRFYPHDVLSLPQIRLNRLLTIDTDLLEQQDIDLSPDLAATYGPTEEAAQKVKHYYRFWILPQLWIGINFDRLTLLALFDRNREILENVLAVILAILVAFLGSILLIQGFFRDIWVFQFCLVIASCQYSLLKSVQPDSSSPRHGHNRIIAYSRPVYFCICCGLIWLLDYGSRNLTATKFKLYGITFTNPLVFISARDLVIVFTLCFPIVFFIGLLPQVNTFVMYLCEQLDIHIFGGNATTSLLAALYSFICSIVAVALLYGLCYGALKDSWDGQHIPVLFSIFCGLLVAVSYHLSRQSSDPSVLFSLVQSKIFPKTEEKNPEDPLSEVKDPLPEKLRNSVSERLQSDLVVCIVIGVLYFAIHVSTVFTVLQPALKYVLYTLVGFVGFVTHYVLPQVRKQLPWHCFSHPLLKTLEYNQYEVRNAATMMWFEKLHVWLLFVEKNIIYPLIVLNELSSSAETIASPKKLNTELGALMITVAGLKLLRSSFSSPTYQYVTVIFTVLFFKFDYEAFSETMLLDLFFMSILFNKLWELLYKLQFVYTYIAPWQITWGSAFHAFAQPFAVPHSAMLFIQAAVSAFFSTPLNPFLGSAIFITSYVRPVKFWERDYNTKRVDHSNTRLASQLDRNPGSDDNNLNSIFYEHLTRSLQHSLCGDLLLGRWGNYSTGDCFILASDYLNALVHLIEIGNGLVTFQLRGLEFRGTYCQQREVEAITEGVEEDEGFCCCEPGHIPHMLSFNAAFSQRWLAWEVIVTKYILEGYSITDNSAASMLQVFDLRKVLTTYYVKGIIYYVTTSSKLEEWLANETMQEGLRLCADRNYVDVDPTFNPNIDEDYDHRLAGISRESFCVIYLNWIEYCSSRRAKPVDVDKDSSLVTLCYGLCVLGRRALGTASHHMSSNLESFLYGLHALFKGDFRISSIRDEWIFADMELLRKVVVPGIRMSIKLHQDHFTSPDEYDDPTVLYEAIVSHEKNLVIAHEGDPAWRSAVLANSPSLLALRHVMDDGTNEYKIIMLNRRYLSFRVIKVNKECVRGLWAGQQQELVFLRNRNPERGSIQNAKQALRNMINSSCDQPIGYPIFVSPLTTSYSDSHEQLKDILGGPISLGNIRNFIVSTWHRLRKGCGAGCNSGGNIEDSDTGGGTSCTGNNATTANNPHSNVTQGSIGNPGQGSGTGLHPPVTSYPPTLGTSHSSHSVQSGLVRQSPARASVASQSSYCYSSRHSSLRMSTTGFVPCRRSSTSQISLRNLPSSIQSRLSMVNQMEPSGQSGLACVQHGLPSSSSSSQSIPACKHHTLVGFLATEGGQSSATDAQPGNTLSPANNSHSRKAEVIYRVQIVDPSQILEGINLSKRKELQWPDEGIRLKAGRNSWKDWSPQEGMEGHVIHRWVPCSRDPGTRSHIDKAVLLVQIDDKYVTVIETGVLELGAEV
Sequence of UniProt Q9BTU6 (Q9BTU6 whole entry, looked up): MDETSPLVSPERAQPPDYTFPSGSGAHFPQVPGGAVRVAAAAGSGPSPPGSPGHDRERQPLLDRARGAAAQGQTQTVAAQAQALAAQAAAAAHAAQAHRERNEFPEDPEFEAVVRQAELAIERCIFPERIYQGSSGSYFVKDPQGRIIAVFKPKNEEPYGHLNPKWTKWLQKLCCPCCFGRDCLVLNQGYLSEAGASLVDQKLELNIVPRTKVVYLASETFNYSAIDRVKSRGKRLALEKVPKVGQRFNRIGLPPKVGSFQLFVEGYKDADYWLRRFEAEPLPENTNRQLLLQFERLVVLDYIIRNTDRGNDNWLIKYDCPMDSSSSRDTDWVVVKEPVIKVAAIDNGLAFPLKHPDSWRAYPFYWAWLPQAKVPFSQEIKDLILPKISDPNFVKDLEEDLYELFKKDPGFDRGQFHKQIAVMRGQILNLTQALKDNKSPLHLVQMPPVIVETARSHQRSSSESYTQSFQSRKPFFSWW
Sequence of UniProt P14618 (P14618 whole entry, looked up): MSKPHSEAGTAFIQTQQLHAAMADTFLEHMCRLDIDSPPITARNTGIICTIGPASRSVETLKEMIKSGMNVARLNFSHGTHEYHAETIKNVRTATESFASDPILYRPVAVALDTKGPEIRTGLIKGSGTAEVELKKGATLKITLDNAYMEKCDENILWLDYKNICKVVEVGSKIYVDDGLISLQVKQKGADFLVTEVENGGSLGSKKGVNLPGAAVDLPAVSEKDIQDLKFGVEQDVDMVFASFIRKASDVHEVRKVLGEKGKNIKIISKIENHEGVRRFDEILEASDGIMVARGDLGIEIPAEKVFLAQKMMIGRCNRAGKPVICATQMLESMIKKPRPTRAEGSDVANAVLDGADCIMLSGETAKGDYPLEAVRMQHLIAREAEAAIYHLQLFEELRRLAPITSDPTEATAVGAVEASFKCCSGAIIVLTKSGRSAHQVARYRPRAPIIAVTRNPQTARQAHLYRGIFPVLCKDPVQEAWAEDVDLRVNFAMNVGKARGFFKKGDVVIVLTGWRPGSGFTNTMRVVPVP

Target	log2 fold change (erlotinib)	log2 fold change [1]	log2 fold change [2]	log2 fold change [3]	log2 fold change [4]	log2 fold change [5]	log2 fold change [6]	log2 fold change [7]	log2 fold change [8]	log2 fold change [9]	log2 fold change (IRAK-1-4 Inhibitor I)	log2 fold change (ibrutinib)	log2 fold change [10]	log2 fold change (ralimetinib)	log2 fold change [11]	log2 fold change [12]	log2 fold change [13]	log2 fold change (pinometostat)	log2 fold change [14]	log2 fold change [15]
PPP2R5A (UniProt Q15172)	0.011	0.098	0.009	-0.022	0.018	0.055	0.078	0.017	0	-0.015	0.005	-0.024	0.004	0.066	-0.16	-0.193	0.023	0.025	0.02	0.071
PI4K2A (UniProt Q9BTU6)	-0.037	-0.01	0.01	0.019	0.021	0.071	-0.029	0.01	-0.002	0.046	0.01	-0.018	-0.026	-0.072	-0.062	-0.158	-0.002	-0.024	-0.005	-0.006
PDE4A (UniProt P27815)	0.012	0.013	0.319	0.024	0.027	0.06	-0.077	-0.01	0.023	-0.148	0	0.249	0.077	-0.056	0.106	0.029	0.04	0.019	–	-0.077
PKM isoform 2 (UniProt P14618)	–	-0.004	0.075	–	-0.005	-0.18	-0.048	0.04	-0.047	0.003	-0.018	–	0	0.054	-0.561 (active)	–	0.023	0.08	-0.068	0.034
PCBP2 (UniProt F8VZX2)	-0.014	–	–	-0.077	–	-0.019	-0.008	–	–	–	-0.177	0.212	–	-0.004	–	-0.127	0.138	0.136	0.128	–
PCF11 (UniProt O94913)	–	0.04	–	–	-0.082	0.111	-0.191	0.083	–	–	0.002	-0.255	-0.093	-0.104	–	–	-0.083	-0.058	–	–
PHC3 isoform 7 (UniProt Q8NDX5)	0.08	–	0.24	-0.002	–	0.174	–	–	–	–	-0.377	-0.159	–	–	-0.25	-0.219	–	-0.11	0.021	–
PGK2 (UniProt P07205)	–	-0.055	-0.082	–	0.152	-0.018	-0.057	-0.012	0.034	0.029	0.039	-0.003	0.004	-0.07	0.008	–	0.063	-0.032	0.096	-0.037
PSMD8 (UniProt K7ERW6)	–	–	–	–	–	–	–	–	0.052	-0.148	0.018	–	–	–	–	–	–	0.001	–	0.037
PSMC3 (UniProt E9PLG2)	–	–	-0.437	–	–	0.151	–	–	0.27	-0.045	-0.064	-0.051	–	–	0.167	–	–	-0.1	–	-0.155
PTK2B (UniProt Q14289)	0.225	0.063	–	0.059	0.048	0.058	0.008	-0.066	0.025	0.105	-0.095	-0.257	-0.018	0.178	-0.026	-0.244	0.052	0.004	-0.014	0.061
PRKD2 (UniProt M0R346)	–	–	-0.066	–	–	-0.032	–	–	–	–	–	-0.096	–	–	-0.273	–	–	–	–	–
PI4K2B (UniProt Q8TCG2)	-0.003	-0.008	–	0.065	0.004	0.016	-0.019	-0.007	0.048	-0.173	0.035	-0.004	0.042	-0.04	–	-0.131	-0.017	0.053	0.135	0.003
PRKD3 (UniProt O94806)	0.051	0.373	–	0.013	-0.197	0.034	0.055	-0.507	–	–	0.189	0.059	-2.06 (active)	-0.089	–	-0.129	0.06	0.266	–	–
PTEN isoform 2 (UniProt P60484)	0.264	–	–	0.061	–	–	0.178	–	–	–	-0.227	–	–	0.062	–	-0.629 (active)	0.083	-0.006	–	–
PRR14L (UniProt Q5THK1)	–	-0.168	–	–	0.16	–	–	-0.091	0.166	-0.023	–	–	-0.104	–	–	–	–	–	0.015	0.008
PSMA3 (UniProt H0YJ03)	–	-0.698 (active)	–	–	0.095	–	-0.065	-0.006	-0.027	0.2	0.023	–	0.052	0.14	–	–	0.067	0.061	–	0.046
PUM1 (UniProt Q14671)	0.308	0.035	–	0.15	-0.034	–	–	0.051	-0.045	-0.024	0.101	–	-0.038	–	–	-0.226	–	0.073	–	0.139
PEX5 isoform 4 (UniProt P50542)	-0.133	-0.143	-0.036	0.076	0.048	–	0.016	-0.082	0.097	-0.078	–	–	-0.035	0.145	0.038	0.066	0.123	–	–	-0.072
PAN2 (UniProt Q504Q3)	–	–	–	–	–	0.044	–	–	–	–	–	-0.134	–	–	–	–	–	–	0.099	–
PSMA3 (UniProt G3V4X5)	–	–	–	–	–	0.051	0.348	–	–	–	-0.451	-0.065	–	-0.114	–	–	0.733 (active)	-0.001	–	–
PCNX1 (UniProt Q96RV3)	–	–	0.036	–	–	-0.006	–	–	-0.019	-0.041	–	0.008	–	–	0.005	–	–	–	0.015	0.143
PNPLA4 (UniProt P41247)	0.426	0.13	–	-0.176	-0.148	0.133	-0.084	0.059	0.108	0.029	-0.094	0.012	0.005	-0.022	–	0.115	0.209	0.049	0.054	-0.025
PPP2R5B (UniProt Q15173)	-0.044	0.039	–	-0.05	-0.003	0.072	–	0.124	–	–	–	-0.083	0.165	–	–	0.092	–	–	0.037	–

From the supplement of paper PMC10849652
